# The full list was thinned out, with hits kept by preference.
# CD11b adhes inh: inhibitors of human CD11b/CD18 binding to fibrinogen. K562 CD11b/CD18 adhesion to fibrinogen, ATPlite luminescence; Mn2+ added to activate the integrin. 93,000 compounds, 0.54% hits. P05107+P11215. inhibition, % at 10 µM;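 active = primary inhibition of 50% or more at 10 µM, then 40% or more on retest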
# PTK2B oligo ant: blocks oligomerization of human Pyk2 in cells. 99,000 compounds, 0.83% hits. Q293 cells, Pyk2 FERM NanoBiT luminescence; stronger effect = lower value. z-score (the deposit names both 25 µM and 10 µM);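 active = Z-score of -3 or lower, scaled per plate to the spread of control and sample wells; inactive = z-score above -3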;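 also: negative z-score means lost luminescence so less FERM oligomerization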
# FAK inh: blocks human focal adhesion kinase activity; Q05397; biochemical FAK kinase activity assay; inhibition, %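 (tested at 7 µM)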; 97,000 compounds, 0.84% hits; in the data active = inhibition above about 19%
# hDAT+cocaine: modulates human dopamine transporter uptake under cocaine; B-score at 10 µM; Q01959; AID 449768; 110,000 compounds, 1.3% hits; LLC-PK1 hDAT cells, [14C]-dopamine uptake with cocaine IC80; actives deviate in either direction;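 active = Z score or B-score, a plate-position-corrected score, falls beyond the plate's 99.7% confidence bounds, in either direction; inactive = both scores lie inside the 99.7% bounds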
# CD11b adhes enh: CD11b/CD18-fibrinogen binding enhancement | activation, % at 10 µM | 93,000 compounds, 0.07% hits | K562 CD11b/CD18 adhesion to fibrinogen, ATPlite luminescence | AID 1499;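 active = 10 µM primary screen giving 50% or more activity, confirmed by 40% or more on retest at that dose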
# D1 allo mod: allosteric modulators of human D1 dopamine receptor; P21728; 58,000 compounds, 5.9% hits; B-score at 10 µM; HEK293 D1, CRE-luciferase, dopamine EC30 potentiation; actives deviate in either direction;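 active = luminescence count or its row- and column-corrected plate score outside the 99.7% band of the plate's sample wells, on either side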
# Numbers stand for hits; 0 = inactive; - = no result given.
SMILES,CD11b adhes inh,PTK2B oligo ant,FAK inh,hDAT+cocaine,CD11b adhes enh,D1 allo mod
COc1ccccc1N=c1scc(-c2ccc3c(c2)NC(=O)CO3)n1CC1CCCO1 (configuration not stated),0,0,-,0,0,-2.8
O=c1cc(CSc2ccc(S(=O)(=O)N3CCCCC3)cn2)nc2sccn12,0,0,0,0,0,-4.52
CC1(c2nnc(-c3ccccc3)o2)CC(c2ccccc2)=NO1 (configuration not stated),-,-,-,0,-,-
Cc1ccc(-c2csc3nnc(SCC(=O)NCc4ccc5c(c4)OCO5)n23)cc1,0,0,0,0,0,19
CC(NC(=O)Cn1ccsc1=N)C12CC3CC(CC(C3)C1)C2 (configuration not stated),0,0,0,-6.25,0,0
CN1CCN(S(=O)(=O)c2ccc(NC(=O)c3ccc(Br)o3)cc2)CC1,0,0,0,0,0,0
O=C(CS(=O)CC(=O)N(CC(=O)NC1CCCC1)c1ccc2c(c1)OCCO2)Nc1ccc(F)cc1 (configuration not stated),-,0,0,0,-,-
CC(=O)Nc1ccc(N2CCN(C(=O)c3cccs3)CC2)cc1,0,0,-,-8.2,0,0
COc1ccc(C(c2c(C)[nH]n(-c3ccccc3)c2=O)c2c(C)[nH]n(-c3ccccc3)c2=O)cc1OC,51.6,-,-,-,0,-
Cc1cccc(/C=C/C(=O)c2cc(Br)ccc(=O)c2O)c1,85,0,0,0,0,-
O=C(c1ccc(Cl)s1)N1CCc2ccccc21,0,0,0,0,0,0
CCC(C)[C@H](NC(=O)N1CCN(c2cccc(C(F)(F)F)c2)CC1)C(=O)OC (some centres not stated),0,0,0,3.2,0,-
Cc1ccc(C(=O)COc2nc(C)cc(C)c2C#N)cc1,0,0,0,0,0,-
O=C(c1ccco1)N1CCN(C(=O)c2cccc3c2C(=O)N(Cc2cccnc2)C3)CC1,0,-,0,0,0,0
O=C1/C(=C/Nc2ccc3c(c2)OCO3)CCc2ccccc21,0,0,0,0,0,-6.1
Cc1ccc(C)c(-n2cc[nH]c2=S)c1,0,-,-,-,0,-
O=C(O)CCN1C(=O)/C(=C/c2ccc(-c3nc4ccccc4s3)o2)SC1=S,64,0,0,-,0,-
Cc1ccc(C(=O)NCCSc2ccccc2)cc1S(=O)(=O)Nc1ccccc1,-,0,0,0,-,-
CC(Oc1ccc(Cl)cc1Cl)C(=O)Nc1ccc(S(=O)(=O)Nc2cnc3ccccc3n2)cc1 (configuration not stated),78.0,-,0,0,0,-
Cc1ccc(NC(=O)CSc2nnc(CSc3nc(C)cc(C)n3)n2Cc2ccco2)c(C)c1,0,0,0,2.66,0,0
O=C(Nc1sccc1C(=O)N1CCOCC1)c1cccnc1,0,0,0,0,0,0
Fc1ccc2[nH]c3c(N4CCN(C5CCCCC5)CC4)ncnc3c2c1,0,-,-,-,0,-
CCCC(=O)C1=C(O)C(C(=O)OC)C(C)(C)CC1=Nc1cccc2ccccc12 (configuration not stated),-,0,0,3.01,-,-
O=C(CCc1ccccc1)n1nc(-c2ccco2)nc1SCc1ccccc1,0,-,0,-,0,-
O=C1CCCC2=C1C(c1ccco1)Nc1ccc(C(=O)c3ccccc3)cc1N2 (configuration not stated),0,0,0,3.7,0,0
SMILES,CD11b adhes inh,PTK2B oligo ant,FAK inh,hDAT+cocaine,CD11b adhes enh,D1 allo mod
O=C(N/N=C1\CCCc2c1[nH]c1ccc([N+](=O)[O-])cc21)c1ccncc1,0,-,-,-,0,-
O=C(NCc1ccc2c(c1)OCO2)c1cc(-c2ccccc2Cl)on1,-,0,0,0,-,-
COc1ccc(-c2cc3nc4n(c(=O)c3s2)CCC4)cc1,0,0,0,0,0,-5.88
CC(=O)N1CCc2cc(S(=O)(=O)NC(CC(C)C)C(=O)N3CCn4c3nc3ccccc34)ccc21 (configuration not stated),0,-3.72,0,0,0,0
Cc1ccc(C)c(NC(=O)CSc2nnc(CSc3nc(C)cc(C)n3)n2Cc2ccco2)c1,0,0,-,0,0,0
CCCCOCCCn1c(-c2ccco2)nc2nc3ccccc3nc21,0,0,0,3.45,0,0
CCCCN=c1scc(-c2ccc3c(c2)NC(=O)CO3)n1N=C1CCCC1,0,0,0,0,0,-
COc1ccc(C(=O)NCC(=O)n2nc(C)cc2C)cc1OC,0,0,0,0,0,-
C[C@H]1O[C@@H](O[C@H]2[C@@H](O)C[C@H](O[C@H]3[C@@H](O)C[C@H](O[C@H]4CC[C@@]5(C)[C@H](CC[C@@H]6[C@@H]5C[C@@H](O)[C@]5(C)[C@@H](C7=CC(=O)OC7)CC[C@]65O)C4)O[C@@H]3C)O[C@@H]2C)C[C@H](O)[C@@H]1O,-,-,-,-6.2,-,-
Cc1ccccc1Cc1c(C)nc2nc(SCC(=O)NCc3ccco3)nn2c1C,0,0,0,-7.93,0,-
N#Cc1c(SCC(N)=O)nsc1SCc1ccc(Cl)cc1,0,0,0,0,0,0
O=S(=O)(Nc1nc2ccccc2nc1Cl)c1ccccc1,0,-,-,-,0,-
COc1cccc2cc(-c3nc(-c4cccs4)cs3)c(=O)oc12,0,0,0,0,0,-2.39
COc1ccc(C(C)=O)cc1COc1ccc(-n2cnnn2)cc1,0,0,0,0,0,-
CCSc1nc(N)c(C#N)c(-c2ccccc2Cl)c1C#N,0,-3.7,0,0,0,0
CC1=C(C(=O)OCc2ccc3c(c2)OCO3)C(c2ccc(Cl)cc2)NC(=O)N1 (configuration not stated),0,-3.23,0,0,0,0
COc1ccccc1NC(=O)c1nn(-c2ccccc2)ccc1=O,0,0,0,0,0,-
N#C/C(=C\c1cccc(NC(=O)c2ccccc2Cl)c1)C(=O)NCCc1ccccc1,0,-,-,-,0,-
Cc1ccc(/C=C/C(=O)Nc2sc3c(c2C#N)CCCC3)o1,0,-,-,-,0,-
COc1cccc(NC(=O)c2ccc3c(c2)N(CC(=O)N2CCCCC2)C(=O)C(C)(C)O3)c1,0,0,0,3.11,0,0
CCCOc1ccc(-c2nc(C#N)c(N3CCN(CC)CC3)o2)cc1,0,0,0,0,0,0
CCCOc1ccc(/C=N/NC(=O)CSCc2ccc([N+](=O)[O-])cc2)cc1OCC,-,0,-,-,-,-
CC(C)c1ccc(-c2nc(N3CCCCCC3)nc3n[nH]c(N)c23)cc1,0,-4.26,0,-,0,-
CCOC(=O)C1=C(c2ccccc2)N=c2s/c(=C\c3ccco3)c(=O)n2C1c1cccs1 (configuration not stated),-,0,21,-,-,-
CCn1c(SC(C)C(=O)OC)nnc1-c1c[nH]c2ccccc12 (configuration not stated),0,-,0,0,0,0
SMILES,CD11b adhes inh,PTK2B oligo ant,FAK inh,hDAT+cocaine,CD11b adhes enh,D1 allo mod
Cc1ccccc1Nc1nc(N)nc(CN2C(=O)NC3(CCCCC3C)C2=O)n1 (configuration not stated),0,0,-,-7.56,0,0
CC(C)N(Cc1nc(-c2ccccc2)no1)C(=O)CN1C(=O)c2ccccc2C1=O,-,0,0,0,-,0
COc1cc2nc(SCC(=O)NCc3ccco3)n(Cc3ccc(Cl)cc3)c(=O)c2cc1OC,-,0,0,3.8,-,-3.8
Clc1ccccc1-c1nc(-c2cccnc2)no1,0,0,0,0,0,-1.5
CC(C)OC(=O)c1ccc(NC(=O)c2ccco2)cc1,0,0,0,0,0,-
CCOC(=O)c1c(C)[nH]c(C(=O)CSc2ccccc2)c1C,0,0,-,0,0,-2.85
